Assay [1] is described as follows: TOX21_p53_BLA_p2_viability: Viability Assessment in the Tox21 HCT-116 p53 Agonism Beta-lactamase Assay, Phase 2 (AID 2283591).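 Also: compound exposure lasted 16 h at 37 °C; actives lower the ATP signal meaning cytotoxicity.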 An outline of the steps: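 Cytotoxicity readout: CellTiter-Glo ATP luminescence, 30 min at room temperature, after the beta-lactamase read. Cells were HCT116 exposed 16 h at 37C to compounds pin-transferred at 217-fold dilution from DMSO stocks.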

Assay [2] has as its target Cellular tumor antigen p53 (Homo sapiens) (UniProt P04637). In words: TOX21_p53_BLA_p2_ratio: Tox21 HCT-116 p53 Agonism Beta-lactamase Assay, Ratio, Phase 2 (AID 2283592). An outline of the steps:
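DMSO-normalized, positive-direction endpoint derived from the 460 nm/530 nm FRET ratio in HCT116 p53 beta-lactamase reporter cells exposed 16 h at 37C and loaded with CCF4-AM for 2 h.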

The nature of assay [3]: TOX21_p53_BLA_p3_viability: Viability Assessment in the Tox21 HCT-116 p53 Agonism Beta-lactamase Assay, Phase 3 (AID 2283593).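 Also: cells exposed to compound for 16 h before reading.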 An outline of the steps: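 Cellular ATP was quantified by CellTiter-Glo luminescence, read after 30 min at room temperature. Beforehand, HCT116 cells (4000/well) received compound 5 h post-seeding, 217-fold diluted from DMSO, then incubated 16 h at 37C.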

The target of assay [4] is Cellular tumor antigen p53 (Homo sapiens) (UniProt P04637). Nature of the assay: TOX21_p53_BLA_p3_ratio: Tox21 HCT-116 p53 Agonism Beta-lactamase Assay, Ratio, Phase 3 (AID 2283596). Put shortly:
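Cells were seeded at 4000/well, rested 5 h at 37C, then dosed with DMSO compound solutions (217-fold dilution) for 16 h. CCF4-AM substrate was loaded for 2 h at room temperature, and the 460/530 nm emission ratio was fitted for gain of signal versus DMSO.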

Assay [5] can be described thus: TOX21_p53_BLA_p4_viability: Viability Assessment in the Tox21 HCT-116 p53 Agonism Beta-lactamase Assay, Phase 4 (AID 2283597).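 Also: hits lower the luminescence signal meaning cytotoxicity.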 Put shortly: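 In this multiplexed secondary endpoint, HCT116 cells (4000 per well, compound at 5 h, 16 h treatment) received CellTiter-Glo after the beta-lactamase read. Luminescence after 30 min RT reflects ATP, and falling signal marks cytotoxicity.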

In assay [6] the target is Cellular tumor antigen p53 (Homo sapiens) (UniProt P04637). In words: TOX21_p53_BLA_p5_ratio: Tox21 HCT-116 p53 Agonism Beta-lactamase Assay, Ratio, Phase 5 (AID 2283599). Put shortly:
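Beta-lactamase reporter ratio (blue 460 nm over green 530 nm, 405 nm excitation) after 2 h CCF4-AM loading, in HCT-116 cells exposed 16 h at 37 C to compounds pinned at 217-fold dilution. Increases relative to DMSO baseline scored.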

A short description of assay [7]: TOX21_p53_BLA_p5_viability: Viability Assessment in the Tox21 HCT-116 p53 Agonism Beta-lactamase Assay, Phase 5 (AID 2283600). An outline of the steps:
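Here cell health was gauged by ATP levels in wells holding 4000 cells, each treated 16 h with DMSO-delivered compounds at 217-fold dilution; reduced luminescence marked toxicity.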

For assay [8], the target named is Cellular tumor antigen p53 (Homo sapiens) (UniProt P04637). Nature of the assay: TOX21_p53_BLA_p4_ratio: Tox21 HCT-116 p53 Agonism Beta-lactamase Assay, Ratio, Phase 4 (AID 2283601). An outline of the steps:
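Signal is the blue/green (460nm/530nm) ratio of cleaved versus uncleaved CCF4-AM substrate, read after 2 h substrate loading. Cells were HCT116 carrying the p53-responsive beta-lactamase reporter, dosed 16 h at 37C, 5% CO2; CellTiter-Glo measured in parallel.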

Inconclusive results are not listed. The source made the active and inactive calls. The calls were made as follows: active = hit-call score of the fitted dose curve at least 0.9, where 1 is the maximum; inconclusive = response in the unintended direction; inactive = score below 0.9.

As a reminder, the AC50 is the concentration giving half of the maximal activity seen.

Cellular tumor antigen p53 (Homo sapiens), sequence (P04637 whole entry, looked up): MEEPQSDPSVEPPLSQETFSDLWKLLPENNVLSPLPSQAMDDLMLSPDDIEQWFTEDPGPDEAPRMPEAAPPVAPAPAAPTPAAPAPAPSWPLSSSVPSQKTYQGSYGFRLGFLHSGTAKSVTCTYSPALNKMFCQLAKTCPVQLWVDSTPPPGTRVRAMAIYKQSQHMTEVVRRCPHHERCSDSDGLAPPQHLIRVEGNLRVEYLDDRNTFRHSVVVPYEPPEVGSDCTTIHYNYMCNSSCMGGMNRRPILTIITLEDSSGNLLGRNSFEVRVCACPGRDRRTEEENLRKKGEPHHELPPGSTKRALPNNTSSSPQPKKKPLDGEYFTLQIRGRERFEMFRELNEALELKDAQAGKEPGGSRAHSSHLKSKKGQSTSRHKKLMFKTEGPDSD

In the case of `O=C1c2ccccc2C(=O)C1(O)O`, the concentration at half-maximal activity (AC50) is 88.5 µM (active) in assay [1]; 31.8 µM (active) in assay [2]; 63.8 µM (active) in assay [3]; 22.8 µM (active) in assay [4]; 60.2 µM (active) in assay [5]; 29 µM (active) in assay [6]. In addition, in assay [8], the half-maximal activity concentration (AC50) is 36.3 µM (active). For the same compound, the outcome in assay [7] was inactive.

For `O=CC=C(c1ccccc1)c1ccccc1`, the compound was called inactive in assay [1], in assay [4], in assay [6], in assay [7] and in assay [8]. Moreover, the concentration at half-maximal activity (AC50) was 46.4 µM (active) in assay [2], 47.3 µM (active) in assay [3] and 29.8 µM (active) in assay [5].

Regarding `C[C@H]1O[C@@H](n2cc(F)c(=O)[nH]c2=O)[C@H](O)[C@@H]1O`, the concentration at half-maximal activity (AC50) in assay [1] was 17.9 µM (active); in assay [2] it was 23 µM (active); in assay [3], 15.5 µM (active); in assay [4], 20.7 µM (active); in assay [6] it was 24.4 µM (active); in assay [8], 27.5 µM (active). In addition, the compound was classed as inactive in assay [5] and in assay [7].

In the case of `CN(C)c1nc(N(C)C)nc(N(C)C)n1`, the result in assay [1], in assay [2], in assay [3], in assay [4], in assay [5] and in assay [6] was inactive. In addition, the outcome in assay [7] and in assay [8] was inactive.

Consider `O=C(NCC1CCCCN1)c1cc(OCC(F)(F)F)ccc1OCC(F)(F)F` (stereo not given), for which the call in assay [1], in assay [2], in assay [3], in assay [4], in assay [5] and in assay [6] was inactive. Besides, the call in assay [7] and in assay [8] was inactive.

In the case of `CO[C@@H]1[C@@H](O[C@@H]2O[C@H](C)[C@@H](O[C@H]3C[C@@](C)(O)[C@@H](OC(=O)CC(C)C)[C@H](C)O3)[C@H](N(C)C)[C@H]2O)[C@@H](CC=O)C[C@@H](C)C(=O)/C=C/C2OC2C[C@@H](C)OC(=O)C[C@H]1OC(C)=O` (stereo not given in full), the compound was called inactive in assay [1], in assay [2], in assay [3], in assay [4], in assay [5] and in assay [6]. For the same compound, the call in assay [7] and in assay [8] was inactive.

Consider `CCCCCCCCCCCCCCCCCCNC(=O)OC1CCN(C(=O)OC[C@H](COC(=O)N(Cc2cccc[n+]2CC)C(=O)c2ccccc2OC)OC)CC1`, for which the outcome in assay [1], in assay [2], in assay [3], in assay [4] and in assay [7] was inactive. For the same compound, the AC50 is 30.2 µM (active) in assay [5], 35.7 µM (active) in assay [6] and 38.4 µM (active) in assay [8].

Consider `CO[C@H]1/C=C/O[C@@]2(C)Oc3c(C)c(O)c4c(O)c(c(/C=N/N5CCN(C6CCCC6)CC5)c(O)c4c3C2=O)NC(=O)/C(C)=C\C=C\[C@H](C)[C@H](O)[C@@H](C)[C@@H](O)[C@@H](C)[C@H](OC(C)=O)[C@@H]1C`, for which the AC50 in assay [1] was 33.8 µM (active); in assay [2], 43.8 µM (active); in assay [3] it was 35.3 µM (active); in assay [4] it was 42.8 µM (active); in assay [5], 37.2 µM (active); in assay [6] it was 43.2 µM (active). Besides, the AC50 in assay [7] was 42.8 µM (active); in assay [8], 36.8 µM (active).

For `CCc1cccc(CC)c1NC(=O)CN(CC(=O)O)CC(=O)O`, the compound was called inactive in assay [1], in assay [2], in assay [3], in assay [4], in assay [5] and in assay [6]. In addition, the compound was called inactive in assay [7] and in assay [8].

Turning to `CCOc1ccc([N+](=O)[O-])cc1`, the outcome in assay [1] and in assay [2] was inactive. Moreover, the concentration at half-maximal activity (AC50) in assay [3] is 70.9 µM (active); in assay [4], 80.9 µM (active); in assay [5], 46.7 µM (active); in assay [6], 84.9 µM (active); in assay [7], 61.1 µM (active); in assay [8] it was 81.5 µM (active).

Consider `CCN1/C(=C/C=C/c2sc3ccccc3[n+]2CC)Sc2ccccc21`, for which the call in assay [1] and in assay [7] was inactive. For the same compound, the half-maximal activity concentration (AC50) is 9.06 µM (active) in assay [2]; 4.58 µM (active) in assay [3]; 23.5 µM (active) in assay [4]; 20 µM (active) in assay [5]; 11.5 µM (active) in assay [6]; 12.9 µM (active) in assay [8].

Regarding `C=C1/C(=C\C=C2/CCC[C@]3(C)[C@@H]([C@H](C)CCCC(C)(C)O)CC[C@@H]23)C[C@@H](O)C[C@@H]1O`, the AC50 is 19.8 µM (active) in assay [1]; 37.8 µM (active) in assay [2]; 24.5 µM (active) in assay [3]; 25.4 µM (active) in assay [4]; 13 µM (active) in assay [5]; 27 µM (active) in assay [6]. Moreover, the concentration at half-maximal activity (AC50) is 21 µM (active) in assay [7] and 26.1 µM (active) in assay [8].

As for `CCN(CC)CCCN(c1ccccc1)C1Cc2ccccc2C1`, the AC50 in assay [1] was 9.12 µM (active); in assay [2] it was 23.3 µM (active); in assay [3], 26.6 µM (active); in assay [4], 36.3 µM (active); in assay [5] it was 2.11 µM (active); in assay [6], 36.7 µM (active). For the same compound, the AC50 in assay [7] was 30.6 µM (active); in assay [8] it was 23 µM (active).

Regarding `CCCOc1ccccc1-c1nc2n[nH]nc2c(=O)[nH]1`, the compound was called inactive in assay [1], in assay [2], in assay [3], in assay [4], in assay [5] and in assay [6]. Besides, the compound was called inactive in assay [7] and in assay [8].

For `CO[Si](CCCNc1ccccc1)(OC)OC`, the compound was called inactive in assay [1], in assay [2], in assay [3], in assay [4], in assay [5] and in assay [6]. The call in assay [7] and in assay [8] was inactive.

On to `CC(=O)c1cccc([N+](=O)[O-])c1`, for which the compound was called inactive in assay [1], in assay [2], in assay [3], in assay [4], in assay [5] and in assay [6]. Moreover, the call in assay [7] and in assay [8] was inactive.

In the case of `O=C(CCS)OCC(COC(=O)CCS)(COC(=O)CCS)COC(=O)CCS`, the call in assay [1], in assay [2], in assay [3], in assay [5], in assay [6] and in assay [7] was inactive. In assay [8], the result was inactive. The AC50 in assay [4] was 15.7 µM (active).

For the compound `COc1cc([C@@H]2c3cc4c(cc3C(O[C@@H]3O[C@@H]5COC(c6cccs6)O[C@H]5[C@H](O)[C@H]3O)C3COC(=O)[C@@H]32)OCO4)cc(OC)c1O` (stereo not given in full), the compound was called inactive in assay [1], in assay [3], in assay [5] and in assay [7]. The AC50 in assay [2] is 0.717 µM (active); in assay [4] it was 0.939 µM (active); in assay [6], 0.886 µM (active); in assay [8], 0.841 µM (active).

With `CC(C)COC(=O)COc1cc(Cl)c(Cl)cc1Cl`, the compound was called inactive in assay [1], in assay [2], in assay [3], in assay [4], in assay [5] and in assay [6]. The compound was called inactive in assay [7] and in assay [8].

Consider `O=C1NCN(c2ccccc2)C12CCN(CCCC(c1ccc(F)cc1)c1ccc(F)cc1)CC2`, for which the AC50 in assay [1] is 37.3 µM (active); in assay [2], 39.1 µM (active); in assay [3] it was 35.9 µM (active); in assay [4], 42.2 µM (active); in assay [5], 23 µM (active); in assay [6], 45 µM (active). The AC50 was 35.1 µM (active) in assay [7] and 26.7 µM (active) in assay [8].

For the origin of these results see PubChem BioAssay (EPA / NIEHS).
